Data on 40 compounds can be found in PubChem BioAssay.

Values without a mark were called inactive. The rule behind the calls is not given here.

In this assay the target is Pantothenate synthetase (Mycobacterium tuberculosis (strain ATCC 25618 / H37Rv)) (UniProt P9WIL5). Nature of the assay: Coupled enzyme confirmation of inhibitors against recombinant Mtb PanC (AID 375).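 Note: 0% = full reaction with vehicle and 100% = no enzyme background.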 The note with it: coupled enzyme assay; at 10 µM, hits give high values.
Sequence of Pantothenate synthetase (Mycobacterium tuberculosis (strain ATCC 25618 / H37Rv)) (P9WIL5 whole entry, looked up): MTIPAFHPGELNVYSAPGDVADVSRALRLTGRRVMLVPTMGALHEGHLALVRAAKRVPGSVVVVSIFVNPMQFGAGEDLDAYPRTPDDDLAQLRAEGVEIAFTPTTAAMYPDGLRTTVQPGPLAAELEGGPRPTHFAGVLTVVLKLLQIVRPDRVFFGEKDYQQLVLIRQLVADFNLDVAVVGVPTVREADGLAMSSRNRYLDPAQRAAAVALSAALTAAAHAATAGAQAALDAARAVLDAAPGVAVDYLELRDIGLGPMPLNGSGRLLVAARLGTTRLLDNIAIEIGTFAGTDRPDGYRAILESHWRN
Take `CCCOc1cccc(C(=O)N(Cc2ccco2)C2CCS(=O)(=O)C2)c1` (stereo not given): the inhibition (commonly the relative decrease from the control value, in per cent) was 0%.
The figure for `CC(=O)[C@H]1CC[C@H]2[C@@H]3CCC4=CC(=O)CC[C@]4(C)[C@H]3CC[C@]12C` is 5%; for `CCOC(=O)C1CCCN(Cc2nc(N)nc(Nc3ccc(C)cc3)n2)C1` (stereo not given) it is 0%; for `CC1=C(C(=O)Nc2ccc(F)cc2)C(c2cccc(C)c2)n2nc(CCCO)nc2N1` (stereo not given) it is 6%.
Turning to `NC(=O)c1cc(-c2ccccc2)nc(N2CCOCC2)n1`, the inhibition was 0%.
With `[O-][n+]1c2ccc3nonc3c2nn1-c1ccccc1Cl` the figure was 0%; with `O=C(NCc1ccccn1)C(C(=O)c1ccc(F)cc1)n1ccccc1=O` (stereo not given), 5%.
The figure for `COc1cc(C)nc(N2CCCC(C(=O)Nc3cccc(Cl)c3Cl)C2)n1` (stereo not given) is 0%; for `O=C1CSC(c2cccc(F)c2)N1c1ccccc1F` (stereo not given) it is 2%.
The figure for `CCOC(=O)NC(=O)CSc1nnnn1-c1ccc(Cl)cc1` is 0%; for `Cc1ccc(S(=O)(=O)NCC(=O)OCC(=O)Nc2ncc(Cl)cc2Cl)cc1` it is 0%; for `CCc1cccc(NS(=O)(=O)c2c(C)n[nH]c2C)c1` it is 0%.
Consider `Cc1cc(C)nc(N(C#N)CC(=O)N2CCC(C(N)=O)CC2)n1`, for which the inhibition is 1%.
The figure for `O=c1c2ccccc2cnn1-c1nc2ccccc2s1` is 0%; for `CCOC(=O)c1cccc(NC(=O)CSc2nc3ccccc3c(=O)n2CC)c1` it is 0%.
The figure for `O=C(Nc1ccc2c(c1)nc1n2CCSC1)c1ccccc1` is 0%; for `CCCNC(=O)C1CN(S(=O)(=O)c2ccccc2)CCN1S(=O)(=O)c1ccccc1` (stereo not given) it is 0%.
The figure for `CCOC(=O)CNC(=O)Cn1cnc2c(nnn2-c2cccc(Cl)c2)c1=O` is 0%; for `COc1ccc(OCC(=O)N2CCN(C(=O)COc3ccc(Br)cc3)CC2)cc1` it is 0%.
For `CCN(CC)CCNC(=O)c1ccc(CS(=O)(=O)c2ccc(Br)cc2)o1`, the inhibition is 0%.
The figure for `O=C(CSc1nc2ccccc2[nH]1)c1ccc2c(c1)OCO2` is 0%; for `O=C(COC(=O)c1ccc(NS(=O)(=O)c2ccc3c(c2)OCCO3)cc1)NCC1CCCO1` (stereo not given) it is 2%; for `CC1(C)S[C@@H]2[C@H](NC(=O)Cc3ccccc3)C(=O)N2[C@H]1C(=O)O` it is 6%.
With `C=CCNC(=O)c1cc(-c2ccccc2O)on1` the figure was 0%; with `NC(=O)COC(=O)c1ccc(S(=O)(=O)N2CCCCCC2)cc1`, 0%.
With `O=C(NCCCN1CCOCC1)c1cc(-c2ccc(O)cc2)on1` the figure was 0%; with `Cc1ccnc(NS(=O)(=O)c2ccc(NC(=O)Cc3cccs3)cc2)n1`, 3%; with `Cn1c(=O)c2c(ncn2CC(O)CNc2ccc(Cl)cc2)n(C)c1=O` (stereo not given), 0%.
On to `c1ccc(CC2CCN(c3nc4ccccc4n4nnnc34)CC2)cc1`, for which the inhibition is 11%.
Take `COc1cc([C@@H]2[C@H]3CN(C)CC=C3C(C#N)=C(N)C2(C#N)C#N)cc2c1OCO2`: the inhibition was 0%.
The figure for `CC(=O)Nc1ccc(S(=O)(=O)n2nc(C)cc2C)cc1` is 0%.
With `CCc1nnc(NC(=O)CSc2nnc(-c3ccccc3OC)n2-c2ccccc2)s1` the figure was 4%.
In the case of `COc1ccccc1-c1ccc(Nc2cccc(C(C)=O)c2)nn1`, the inhibition is 0%.
With `CCC1(c2ccccc2)C(=O)NCNC1=O` the figure was 7%; with `COc1ccc(/C=C(/C#N)c2cccnc2)cc1OC`, 8%.
With `CCCOc1ccc(/C(O)=C2/C(=O)C(=O)N(CCCOC)C2c2ccncc2)cc1` (stereo not given), the inhibition was 4%.
With `CCC(OC(=O)c1cccs1)C(=O)NCc1ccco1` (stereo not given) the figure was 0%.
`CC(C)C(=O)Nc1cccc(NC(=O)c2cccnc2)c1`: the inhibition is 1%.
With `O=C(CCSc1nc(-c2ccco2)cc(C(F)(F)F)n1)Nc1ccc2c(c1)OCO2` the figure was 0%; with `CC(=O)c1c(C)[nH]c(C(=O)NC2=NCCS2)c1C`, 0%.
